Reference: PubChem BioAssay AID1159580 (chemical genetic matrix, 2015)
Where “and” joins values, the source holds several entries; their conditions need not be identical. Identical values can stand only once. Hit rate of the full screen: of about 5,500 compounds, about 2,000 (36%) were called active. About 18% were inconclusive and are not listed. Rule as the data show it: active = normalized growth mostly below about 0.91 (no sharp cut-off); inconclusive = no clear call, values can overlap the other calls; inactive = mostly above about 0.92. The list shows a part of the results.

Experiment: chemical genetic growth profiling, strain panel (AID 1159580);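 also: tested at 20 µM; growth read once vehicle control cultures reached saturation at 30 °C; 1 = growth at the plate median or of vehicle wells; lower values mean less growth of the strain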
Conditions: S. cerevisiae deletion strains, growth OD

Measured: normalized growth

NC1CONC1=O (centres undefined)
inactive: locus YAL040C, strain CLN3, active compounds read low 1.01 and 0.999 | locus YCL061C, strain MRC1 (second series), active compounds read low 1 | locus YDR150W, strain NUM1, active compounds read low 1.01 | locus YDR363W, strain ESC2, active compounds read low 1.01 | locus YER002W, strain NOP16, active compounds read low 1.01 and 0.983 | locus YGR229C, strain SMI1, active compounds read low 1.01 | locus YMR307W, strain GAS1, active compounds read low 1.01 | locus YNL128W, strain TEP1, active compounds read low 1.03 | locus YNL153C, strain GIM3, active compounds read low 1.01 and 0.981 | locus YNL175C, strain NOP13, active compounds read low 1.02 | locus YNL197C, strain WHI3, active compounds read low 1.02 and 1 | locus YNL224C, strain SQS1, active compounds read low 0.993 and 0.985 | locus YOR083W, strain WHI5 (second series), active compounds read low 1.01 | locus YPL241C, strain CIN2, active compounds read low 1
